# Source: ChEMBL document CHEMBL4513216, “Probing the Open Global Health Chemical Diversity Library for Multistage-Active Starting Points for Next-Generation Antimalarials” (ACS Infect Dis, 2020)
# About 8,600 (12%) of roughly 69,000 compounds showed an effect of 50% or more. The full list was thinned out, with strong results kept by preference.
# Tested on: Plasmodium berghei
# Test: Screen against P. berghei liver stage (PbLuc), transformed with Luciferase, at 10uM
# Type: functional, HepG2
# Conditions: tested at 10 uM
row,SMILES,INHIBITION
1,COc1ncccc1C(=O)NCCn1nc(C)ccc1=O,3.68%
2,COCCOCC(=O)N1C[C@@H]2CC[C@H](Oc3cccc(F)c3)[C@@H]2C1,-71.9%
3,Cc1ccc(C(=O)N(C)Cc2ccc(Br)o2)c(=O)[nH]1,38.6%
4,Cn1cc(-c2cnc3n2CCC32CCN(S(=O)(=O)C3CC3)CC2)cn1,63.1%
5,Cn1ccnc1CN1C[C@H](N2CCOCC2)[C@@H]2OCCC[C@@H]21,37.8%
6,O=C(c1ccccc1F)N1CCN(CCCn2cncn2)CC1,32.3%
7,C1CCc2nnc(CNc3nc(C4CC4)nc4c3CCNCC4)n2CC1,3.06%
8,CN(C)CCOCC1CN(Cc2cccc(F)c2)Cc2nccn2C1 (stereo not drawn),86.7%
9,O=C(NCC1CC1)c1nc2c(o1)CN(CC1CC1)C2,-48.4%
10,COCCNc1cc(-c2cccc(C(=O)O)c2C)c2cc[nH]c2n1,58.5%
11,O=C(NCCCO)C1(CC2CC(c3ccc(F)cc3)=NO2)CCOCC1 (stereo not drawn),36%
12,Cc1ccc(CNC(=O)Cn2c(=O)c3cccnc3n2C)cc1F,47.2%
13,Cc1ccc(-c2nc(CNC3CCc4ncnn4C3)no2)cc1 (stereo not drawn),0.411%
14,COCCN1C(=O)[C@@H]2CC[C@H]1CN(C(=O)Cc1ccc(O)c(Cl)c1)C2,-82.7%
15,CCN1CCN(C)C(=O)C12CCN(Cc1ccsc1)CC2,-9.74%
16,CC(=O)c1cccc(-c2c[nH]c(C)n2)c1,-30.5%
17,CSc1ccc(CCNC(=O)Cc2c(C)n[nH]c2C)cc1,40.3%
18,Cc1csc(C(Cc2ccsc2)NC(=O)CN(C)Cc2cccnc2)n1 (stereo not drawn),42.6%
19,CC(Nc1ncnc2c1NC(=O)CN2)c1ccc2c(c1)OCO2 (stereo not drawn),48.2%
20,COC(=O)c1cc(C)nc(N2CCN(Cc3cc(C(C)C)no3)CC2)n1,23.1%
21,CN(Cc1ccc(Cl)s1)C1CCCN(c2cccnn2)C1 (stereo not drawn),17.4%
22,Cc1ccc(O)c(CNC2CCc3nc(C(C)C)nn3C2)n1 (stereo not drawn),15.8%
23,NCc1ccc(Oc2ccc(F)c(F)c2)cc1C(F)(F)F,26.1%

row,SMILES,INHIBITION
1,CC(C)CC(CC(C)C)NC(=O)c1ccn(C)c(=O)c1,1.51%
2,CN1CCN(C(=O)c2cccn2C)c2ccccc2C1,-39.2%
3,CC(C)c1cc(NCC(O)c2ccncc2)n2nccc2n1 (stereo not drawn),0.897%
4,CN(Cc1ccsc1)C(=O)c1ccc2c(c1)NC(=O)CO2,6.8%
5,Cn1c(N2CC[C@H](O)C2)nc2cc(C(N)=O)ccc21,14.3%
6,Cc1ccc(-c2nc(CN3CCn4c(nnc4C4CC4)C3)co2)cc1,-25.9%
7,COc1cc(N2CCN(CC3CC3)c3nc(C)ccc3C2)ncn1,69.3%
8,Cc1ncsc1-c1nnc(C2CCN(Cc3cccc(F)c3F)CC2)o1,54.5%
9,CCN(C)c1ccc(CNS(=O)(=O)CC2CCCO2)cc1F (stereo not drawn),24.4%
10,CCCN(Cc1ccccc1O)S(=O)(=O)N(C)CC,-58%
11,Cc1ccc(OCC(O)CN(C)CC(=O)Nc2cc(C)on2)c(C)c1 (stereo not drawn),77.9%
12,CN1CCOC(CNCC(=O)NCCc2ccc(F)cc2)C1 (stereo not drawn),-2.27%
13,O=C(NCc1ccnc(-n2cccn2)c1)C1CC(=O)N(CC2CC2)C1 (stereo not drawn),-25.9%
14,O[C@@H]1CN(Cc2cnccn2)C[C@H]1Oc1ccccc1,-10.5%
15,CN(CC(C)(CO)CO)C(=O)Nc1cc(F)cc(Cl)c1,-35.9%
16,Cc1ccc(-c2cc(C(=O)N(C)Cc3noc4c3CCCC4)[nH]n2)s1,-14.3%
17,COCC1CN(Cc2ccoc2)Cc2cn(CC3CCCC3)nc21 (stereo not drawn),34.6%
18,O=C(NC1CC1)C1=CC2(CCN(CC3CC3)CC2)c2ccccc21,37.1%
19,CC(C)NC(=O)c1nnc2ccc(N3CCOCC3)cc2n1,-3.11%
20,COCCC1COC2(CCN(C(=O)c3ccccc3)CC2)C1 (stereo not drawn),40.4%
21,CCNc1c(NC(=O)NCCOC)c(=O)oc2ccccc12,69.9%
22,Cc1nc(C2CCNC2)nc2c1CCC(=O)N2C (stereo not drawn),17.265%
23,COc1ccc2c(C)c(C(=O)NC3CCN(S(C)(=O)=O)CC3)oc2c1,-112%

row,SMILES,INHIBITION
1,Cc1ccc(C(=O)Nc2ccc(N(C)C)cn2)n1C,-75.9%
2,CCn1ncc2c1C(COC)N(C(=O)CCc1ccccc1)CC2 (stereo not drawn),43%
3,O=C(c1cccc(C2CCNC2)c1)N1CCC(c2ccncc2)CC1 (stereo not drawn),-19.1%
4,COc1cccc2c1OCC(CNC(=O)CSc1ccccn1)C2 (stereo not drawn),-52.3%
5,CCc1nc(NS(=O)(=O)c2cccc(F)c2C)no1,39.7%
6,O=C(O)c1c(-c2cncnc2)ncc2c1CCN(CC1CCOC1)C2 (stereo not drawn),43%
7,OCC1(Cc2cccc(Cl)c2)CCCN(c2ncccn2)C1 (stereo not drawn),11.4%
8,Cc1ccc2nc(CSCC(=O)Nc3nnc(C(C)C)s3)cc(=O)n2c1,50.2%
9,O=C1CO[C@H]2CCN(C(=O)c3ccc4c(c3)CCCC4)CC[C@@H]2N1,16.675%
10,COCC(=O)N1C[C@@H](C)[C@](O)(C(C)C)C1,46.4%
11,COC(=O)c1cccc(C(=O)NCc2ccco2)n1,41.6%
12,Cc1cnn(CC2CCCN2C(=O)Cn2nc(C)c(Cl)c2C)c1 (stereo not drawn),-41.5%
13,CS(=O)(=O)N1CCCC(Cc2cncc(Br)c2)CC1 (stereo not drawn),29.3%
14,O=C1CC(c2ccsc2)c2snc(C(=O)O)c2N1 (stereo not drawn),72.6%
15,Cc1csc(CNC(=O)Nc2ccc3c(c2)OCO3)n1,-51.9%
16,CCCc1nc(CNCC2CCCN2c2cccnn2)no1 (stereo not drawn),59%
17,Cc1ncc(CN(Cc2ccccn2)Cc2ccccc2Cl)n1C,69.4%
18,CCN(Cc1cc(F)ccc1Cl)C1CCS(=O)(=O)C1 (stereo not drawn),12.1%
19,CN(C)C(=O)N1C[C@H]2CC[C@@H](C1)N(C(=O)CCCn1cncn1)C2,6.8%
20,Fc1cccc(-c2nc(CN3CCCC(Cn4cncn4)C3)co2)c1 (stereo not drawn),11.9%
21,COc1c(C)cnc(CN2CCCC2c2noc(C3CC3)n2)c1C (stereo not drawn),21.3%
22,COc1ccc(C(=O)Nc2ccccc2C(C)C)c(OC)n1,-17.2%
